Source: PubChem (several laboratories)
TNAP act DEA: human TNAP enzyme activators, primary screen, biochemical, luminescent, intermediate phosphate acceptor level; Alkaline phosphatase, tissue-nonspecific isozyme (Homo sapiens), P05186; purified TNAP, CDP-star luminescence, 100 mM DEA, 30 min; active compounds read high; scale: 0 levamisole-inhibited, 1 vehicle-only enzyme; activation factor at 20 µM; 64,000 tested, under 10 active;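 active = activation factor of at least 2 at 20 µM, relative to controls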
Target sequence (P05186 whole entry, looked up): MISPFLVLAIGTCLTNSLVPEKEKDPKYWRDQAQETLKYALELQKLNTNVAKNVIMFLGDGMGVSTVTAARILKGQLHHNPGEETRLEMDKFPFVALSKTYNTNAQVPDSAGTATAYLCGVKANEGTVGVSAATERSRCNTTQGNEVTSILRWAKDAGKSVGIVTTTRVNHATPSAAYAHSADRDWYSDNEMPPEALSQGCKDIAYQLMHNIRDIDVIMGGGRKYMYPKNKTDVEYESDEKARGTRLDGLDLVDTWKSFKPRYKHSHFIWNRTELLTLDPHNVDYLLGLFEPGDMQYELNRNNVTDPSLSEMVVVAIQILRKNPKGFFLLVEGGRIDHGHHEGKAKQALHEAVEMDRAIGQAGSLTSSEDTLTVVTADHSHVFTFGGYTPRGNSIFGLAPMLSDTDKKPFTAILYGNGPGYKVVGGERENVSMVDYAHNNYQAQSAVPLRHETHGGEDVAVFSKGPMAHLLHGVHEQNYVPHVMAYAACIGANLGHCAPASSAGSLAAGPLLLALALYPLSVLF
DAT uptake mod: changed hDAT dopamine uptake under cocaine IC80, either direction, primary screen, cocaine antagonist project, cell-based, LLC-PK1 hDAT, [14C]-dopamine uptake, MLSMR | LLC-PK1 hDAT cells, [14C]-dopamine uptake with cocaine IC80; actives deviate in either direction | AID 449768, 2010 | B-score at 10 µM | Sodium-dependent dopamine transporter (Homo sapiens), Q01959 | hit rate 1.3% among 110,000;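 active = Z score or B-score, a plate-position-corrected score, falls beyond the plate's 99.7% confidence bounds, in either direction; inactive = both scores lie inside the 99.7% bounds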;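 also: scored against the spread of the other compound wells on the same plate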
PostGolgi yeast: phenotypic screen on post-Golgi transport, primary screen | post-Golgi transport phenotypic cell assay | inhibition, % at 10 µM | hit rate 0.9% among 98,000 | AID 739, 2007;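 also: yeast cells grown in 1536-well plates; yeast grown about 18 h at 30C before absorbance read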
PostGolgi ctrl: growth inhibition of yeast control strain, primary screen, counter-screen for post-Golgi transport modulator project. efflux-deficient yeast background strain, growth absorbance A615, 16 h. inhibition, % at 10 µM. hit rate 5% among 98,000. AID 738, 2007
Cav32 inh: Cav3.2 calcium influx blockers – cell-based, Fluo-4 calcium fluorescence, FDSS, MLSMR library, primary screen; B-score at 10 µM; Voltage-dependent T-type calcium channel subunit alpha-1H (Homo sapiens), O95180; hit rate 4% among 100,000; Cav3.2-expressing cells; active compounds read low;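 active = single-dose well whose peak fluorescence ratio is a statistical outlier from its plate by either plate-standardised score or position-corrected B-score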
Smad3 FoxH1 inh: Smad3/FoxH1 peptide binding inhibitors, primary screen, biochemical, TR-FRET; inhibition, % at 25 µM; AID 630, 2007; hit rate 0.29% among 88,000; TR-FRET Smad3/Dy647-FoxH1 peptide binding, europium anti-His;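 active = compounds that reduce the energy-transfer binding signal between the protein and its labelled peptide by more than half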;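 also: 0% = Smad3 plus labelled peptide maximal FRET and 100% = peptide-only background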
Numbers without * were called inactive; · = not tested or not shown. The list is not random: actives were taken first. Their share in the collection is about 8.7%. Rule as the data show it, unless noted: active = inhibition above about 30%; inactive = the rest.

SMILES	TNAP act DEA	DAT uptake mod	PostGolgi yeast	PostGolgi ctrl	Cav32 inh	Smad3 FoxH1 inh
O=C(NCc1ccco1)c1cnn2c1NC(c1ccc(Br)cc1)CC2C(F)(F)F (stereo not given)	0.9	0.81	-3	38*	-4.5	2
O=C(Nc1nccs1)c1sc2ccccc2c1Cl	·	-1.3	-1	9	0.59	·
COc1ccccc1NC(=O)COc1ccc(C(=O)OCC(=O)N2CCCC2=O)cc1OC	0.9	-2.5	-6	12	1	0
CC(O)Cc1cn([C@@H](CCCCN)C(=O)N2CCNCC2)nn1 (stereo not given in full)	·	-0.7	·	·	-0.38	·
O=C(Cc1ccccc1)Nc1ccc(NC(=O)c2ccco2)nc1	0.9	1.2	0	-4	0.66	11
CC(C)(C)c1ccc(C(=O)c2c[nH]c(C(=O)NCC3CCCO3)c2)cc1 (stereo not given)	·	1.7	7	17	-3.5	·
CS(=O)(=O)N1CCN(c2ccccc2NC(=O)c2ccc(Br)o2)CC1	·	2	3	42*	-1.4	-14
COCCn1c(=O)[nH]c2cc(C(=O)NCCc3ccc(OC)c(OC)c3)ccc2c1=O	0.8	-0.076	-2	34*	1	·
O=C(Nc1ccc(Br)cc1)c1ccc(CSC2=NCCS2)cc1	·	1.4	2	34*	-0.046	·
COC(=O)c1c(C)n(-c2ccc(C)cc2)c2ccc(O)cc12	·	1.1	-8	47*	1.1	-20
Cc1ccc(C(=O)Nc2ccccc2Oc2ccccc2)cc1[N+](=O)[O-]	·	-0.0077	-9	34*	-4.1*	·
Cc1ccc(C2CC(=O)c3cnc(N4CC(C)CC(C)C4)nc3C2)cc1 (stereo not given)	0.9	·	·	·	·	-3
COc1cccc(NC(=O)N2CCN(c3cccc(C)c3)C(C)C2)c1 (stereo not given)	1	0.31	18	6	-4.9*	0
CCOC(=O)Cn1c(=NC(=O)CSC(C)=O)sc2cc(OC)ccc21	0.9	-1.1	1	0	-10*	5
CN(C(=O)c1ccc(=O)[nH]c1)C1(C(=O)NC2CCCCC2)CCCCC1	1	-0.016	-2	3	-0.96	3
O=c1c2ccccc2nnn1CSc1nc2ccccc2c(=O)n1Cc1ccco1	0.9	0.48	·	·	-0.83	2
COc1c(C(CC(C)C)OC(C)=O)ccc2c1C(=O)OCc1cc(C)cc(O)c1O2 (stereo not given)	·	0.54	·	·	-3.8*	·
CCC(C)NC(=O)c1cnn2c(C)c3c(nc12)CCCC3 (stereo not given)	0.7	-0.13	9	10	1.5	4
Cc1cccc(-c2nc(CS(=O)CC(=O)N3CCc4ccccc4C3)c(C)o2)c1 (stereo not given)	1	1.3	0	3	-2.5	-12
CCC(=O)Nc1nc(=S)ss1	·	-0.55	-2	4	-0.4	11
O=C(c1ccc2c(c1)OCO2)N1CCN(c2ccccc2F)CC1	1	1.5	0	13	0.37	6
CC(C)C(=O)NC(c1ccco1)c1ccc2cccnc2c1O (stereo not given)	1.1	-0.81	2	32*	0.33	9
COC(=O)[C@H](C)NC(=O)NC(C)CCc1ccccc1 (stereo not given in full)	·	-0.56	6	36*	0.39	4
CCc1ccc2[nH]c(=O)c(CN(Cc3ccccc3)Cc3nnnn3Cc3ccco3)cc2c1	0.9	1.7	5	13	-1.5	-6
COC(=O)c1ccc(CSc2nc3sc4c(c3c(=O)n2C)CCCC4)o1	1.1	-0.86	0	26	-1.5	2
CC(C(=O)N1c2ccccc2CCc2ccccc21)n1nnc(-c2ccc(N(C)C)cc2)n1 (stereo not given)	·	1.4	·	·	-5.5*	0
O=C(NC1CCCC1)C(c1ccccc1)N(Cc1ccc2c(c1)OCO2)C(=O)Cc1cccs1 (stereo not given)	·	1.4	·	·	-5.9*	5
Cc1cccc2cc(/C=C3\N=C(c4ccccc4)OC3=O)c(N3CCOCC3)nc12	·	0.024	5	22	-6*	·
CC(=O)Nc1ccc(OCC(O)CN2CCN(Cc3ccccc3)CC2)cc1 (stereo not given)	0.9	-0.6	-1	4	0.62	-8
